The source of these data is ChEMBL document CHEMBL1961873, “Compounds: GSK PKIS; Assays: Nanosyn kinase panel” (2012).

Experiment [1] concerns the target Mitogen-activated protein kinase 3 (Homo sapiens) (UniProt P27361). As to conditions: at 1 µM.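 Further: values are mean percent inhibition of MAPK3.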
In experiment [2] the target is SRSF protein kinase 3 (Homo sapiens) (UniProt Q9UPE1). As to conditions: at 0.1 µM.
Experiment [3] has the same target. The following applies: at 1 µM.
For experiment [4], the target named is Mitogen-activated protein kinase 14 (Homo sapiens) (UniProt Q16539). The following applies: at 0.1 µM.
Sequence of Mitogen-activated protein kinase 14 (Homo sapiens) (Q16539 whole entry): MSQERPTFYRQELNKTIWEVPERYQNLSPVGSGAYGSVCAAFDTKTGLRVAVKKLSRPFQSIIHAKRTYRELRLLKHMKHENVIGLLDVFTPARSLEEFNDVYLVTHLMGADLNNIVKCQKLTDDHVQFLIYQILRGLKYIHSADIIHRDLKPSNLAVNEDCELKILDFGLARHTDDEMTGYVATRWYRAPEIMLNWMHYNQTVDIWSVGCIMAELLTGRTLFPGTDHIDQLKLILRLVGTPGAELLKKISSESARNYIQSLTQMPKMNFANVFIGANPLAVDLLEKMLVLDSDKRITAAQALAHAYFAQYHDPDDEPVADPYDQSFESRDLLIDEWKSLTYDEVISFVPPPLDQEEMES
Experiment [5] has the same target. As to conditions: at 1 µM.
Experiment [6] addresses Mitogen-activated protein kinase 11 (Homo sapiens) (UniProt Q15759). The following applies: at 0.1 µM.
Experiment [7] shares this target. The following applies: at 1 µM.
Experiment [8] has as its target T1, Mitogen-activated protein kinase 13 (Homo sapiens) (UniProt O15264).
T1 sequence (whole entry): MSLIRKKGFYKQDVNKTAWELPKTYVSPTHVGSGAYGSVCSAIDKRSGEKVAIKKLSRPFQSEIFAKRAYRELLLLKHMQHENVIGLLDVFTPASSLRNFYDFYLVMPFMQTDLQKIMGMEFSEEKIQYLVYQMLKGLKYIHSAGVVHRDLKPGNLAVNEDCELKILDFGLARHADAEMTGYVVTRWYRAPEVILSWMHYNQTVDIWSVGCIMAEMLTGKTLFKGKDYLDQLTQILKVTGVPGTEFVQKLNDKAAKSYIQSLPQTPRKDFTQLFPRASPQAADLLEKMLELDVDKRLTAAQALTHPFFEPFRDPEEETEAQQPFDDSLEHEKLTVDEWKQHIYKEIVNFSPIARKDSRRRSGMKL
As to conditions: at 0.1 µM.

The target in experiment [9] is T1, Mitogen-activated protein kinase 13 (Homo sapiens). The following applies: at 1 µM.
Experiment [10] deals with T2, Mitogen-activated protein kinase 12 (Homo sapiens) (UniProt P53778).
T2 sequence (whole entry): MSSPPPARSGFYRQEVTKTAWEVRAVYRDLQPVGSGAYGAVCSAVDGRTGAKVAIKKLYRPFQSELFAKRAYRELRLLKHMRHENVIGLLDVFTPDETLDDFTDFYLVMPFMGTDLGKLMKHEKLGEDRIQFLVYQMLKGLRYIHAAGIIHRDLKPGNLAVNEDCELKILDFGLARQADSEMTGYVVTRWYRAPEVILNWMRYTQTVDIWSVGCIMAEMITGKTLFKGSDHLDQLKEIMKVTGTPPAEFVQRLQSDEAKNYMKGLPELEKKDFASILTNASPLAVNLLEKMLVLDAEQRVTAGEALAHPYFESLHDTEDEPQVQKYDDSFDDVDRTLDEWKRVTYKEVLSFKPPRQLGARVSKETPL
As to conditions: at 0.1 µM.

Experiment [11] concerns the target T2, Mitogen-activated protein kinase 12 (Homo sapiens). The following applies: at 1 µM.
For experiment [12], the target named is SRSF protein kinase 1 (Homo sapiens) (UniProt Q96SB4). As to conditions: at 0.1 µM.
Sequence of SRSF protein kinase 1 (Homo sapiens) (Q96SB4 whole entry): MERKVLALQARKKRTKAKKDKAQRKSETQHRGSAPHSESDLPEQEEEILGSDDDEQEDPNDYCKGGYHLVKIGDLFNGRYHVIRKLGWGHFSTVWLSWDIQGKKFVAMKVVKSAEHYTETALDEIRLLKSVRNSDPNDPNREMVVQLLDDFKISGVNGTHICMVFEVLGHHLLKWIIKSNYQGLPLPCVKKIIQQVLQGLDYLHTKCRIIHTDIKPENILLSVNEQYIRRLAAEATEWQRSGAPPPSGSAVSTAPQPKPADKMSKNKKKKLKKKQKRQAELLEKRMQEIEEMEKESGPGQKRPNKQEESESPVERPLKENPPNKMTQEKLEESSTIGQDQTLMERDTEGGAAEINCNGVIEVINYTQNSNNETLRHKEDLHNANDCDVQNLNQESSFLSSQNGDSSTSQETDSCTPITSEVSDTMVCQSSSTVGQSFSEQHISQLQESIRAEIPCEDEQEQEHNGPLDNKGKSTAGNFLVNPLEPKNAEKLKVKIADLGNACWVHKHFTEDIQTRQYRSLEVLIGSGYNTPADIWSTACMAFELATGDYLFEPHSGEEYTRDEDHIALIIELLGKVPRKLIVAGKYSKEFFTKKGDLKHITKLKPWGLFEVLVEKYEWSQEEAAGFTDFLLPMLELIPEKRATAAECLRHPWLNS
Experiment [13] has the same target. As to conditions: at 1 µM.
The target in experiment [14] is Phosphatidylinositol 4,5-bisphosphate 3-kinase catalytic subunit alpha isoform (Homo sapiens) (UniProt P42336). As to conditions: at 0.1 µM.
Sequence of Phosphatidylinositol 4,5-bisphosphate 3-kinase catalytic subunit alpha isoform (Homo sapiens) (P42336 whole entry, canonical isoform): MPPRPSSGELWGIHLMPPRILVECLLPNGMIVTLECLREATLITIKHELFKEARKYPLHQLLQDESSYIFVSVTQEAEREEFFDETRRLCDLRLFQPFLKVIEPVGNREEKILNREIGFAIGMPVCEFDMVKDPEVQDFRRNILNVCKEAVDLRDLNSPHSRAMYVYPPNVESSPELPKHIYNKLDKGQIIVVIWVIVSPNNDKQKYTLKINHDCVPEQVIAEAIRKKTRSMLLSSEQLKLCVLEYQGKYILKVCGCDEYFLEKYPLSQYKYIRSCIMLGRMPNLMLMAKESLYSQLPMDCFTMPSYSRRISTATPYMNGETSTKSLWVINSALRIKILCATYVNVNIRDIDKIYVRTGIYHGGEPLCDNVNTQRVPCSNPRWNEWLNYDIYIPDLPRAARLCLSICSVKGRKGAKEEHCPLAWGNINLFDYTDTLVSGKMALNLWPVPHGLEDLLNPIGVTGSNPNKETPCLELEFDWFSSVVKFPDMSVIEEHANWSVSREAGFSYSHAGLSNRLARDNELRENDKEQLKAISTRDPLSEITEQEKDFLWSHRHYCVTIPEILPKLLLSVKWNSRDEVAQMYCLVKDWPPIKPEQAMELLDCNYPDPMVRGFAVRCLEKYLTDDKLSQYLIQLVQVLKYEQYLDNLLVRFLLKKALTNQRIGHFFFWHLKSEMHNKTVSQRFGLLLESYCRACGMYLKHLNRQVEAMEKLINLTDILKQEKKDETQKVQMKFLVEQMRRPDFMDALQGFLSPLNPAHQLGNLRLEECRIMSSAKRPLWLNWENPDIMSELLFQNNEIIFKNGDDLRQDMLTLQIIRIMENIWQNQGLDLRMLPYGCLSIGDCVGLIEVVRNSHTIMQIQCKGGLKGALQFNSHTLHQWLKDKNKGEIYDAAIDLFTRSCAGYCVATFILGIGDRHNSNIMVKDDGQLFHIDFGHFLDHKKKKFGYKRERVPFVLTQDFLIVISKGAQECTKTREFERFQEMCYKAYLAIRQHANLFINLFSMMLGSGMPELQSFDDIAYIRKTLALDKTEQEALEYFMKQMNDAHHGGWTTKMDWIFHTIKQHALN
For experiment [15] the target is unchanged. As to conditions: at 1 µM.
Experiment [16] addresses T3, Phosphatidylinositol 4,5-bisphosphate 3-kinase catalytic subunit delta isoform (Homo sapiens) (UniProt O00329).
T3 sequence (whole entry): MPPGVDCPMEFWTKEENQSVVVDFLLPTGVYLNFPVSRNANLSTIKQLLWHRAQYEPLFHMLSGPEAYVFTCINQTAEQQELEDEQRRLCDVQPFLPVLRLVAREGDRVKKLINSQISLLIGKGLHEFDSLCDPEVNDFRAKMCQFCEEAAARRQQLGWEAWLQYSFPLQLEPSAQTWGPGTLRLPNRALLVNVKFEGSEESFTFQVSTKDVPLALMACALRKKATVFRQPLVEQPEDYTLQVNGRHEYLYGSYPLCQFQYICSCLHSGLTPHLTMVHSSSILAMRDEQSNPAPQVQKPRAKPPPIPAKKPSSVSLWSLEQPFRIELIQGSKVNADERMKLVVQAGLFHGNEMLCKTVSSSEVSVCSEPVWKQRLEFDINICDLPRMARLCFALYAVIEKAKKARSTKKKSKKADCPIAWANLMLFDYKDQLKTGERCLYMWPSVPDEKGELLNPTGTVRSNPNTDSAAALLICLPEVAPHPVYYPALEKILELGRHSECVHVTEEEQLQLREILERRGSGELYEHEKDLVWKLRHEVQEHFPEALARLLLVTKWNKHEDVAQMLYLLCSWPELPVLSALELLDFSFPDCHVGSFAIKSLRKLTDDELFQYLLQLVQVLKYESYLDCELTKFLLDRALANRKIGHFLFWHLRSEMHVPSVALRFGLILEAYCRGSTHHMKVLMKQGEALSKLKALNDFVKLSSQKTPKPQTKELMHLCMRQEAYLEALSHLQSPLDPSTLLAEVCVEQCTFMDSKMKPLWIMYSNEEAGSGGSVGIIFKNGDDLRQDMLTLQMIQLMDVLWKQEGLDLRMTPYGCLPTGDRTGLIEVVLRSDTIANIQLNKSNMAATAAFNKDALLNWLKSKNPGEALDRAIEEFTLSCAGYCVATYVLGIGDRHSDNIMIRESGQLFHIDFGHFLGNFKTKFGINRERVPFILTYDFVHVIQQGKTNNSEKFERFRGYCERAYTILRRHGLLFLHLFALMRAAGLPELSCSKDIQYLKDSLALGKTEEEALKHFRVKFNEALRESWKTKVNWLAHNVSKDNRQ
As to conditions: at 0.1 µM.

Experiment [17] has as its target T3, Phosphatidylinositol 4,5-bisphosphate 3-kinase catalytic subunit delta isoform (Homo sapiens). As to conditions: at 1 µM.
Experiment [18] addresses Phosphatidylinositol 4-kinase beta (Homo sapiens) (UniProt Q9UBF8). As to conditions: at 0.1 µM.
Experiment [19] shares this target. As to conditions: at 1 µM.
The target of experiment [20] is Sphingosine kinase 1 (Homo sapiens) (UniProt Q9NYA1). The following applies: at 0.1 µM.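 Further: mean percent inhibition of SPHK1 activity, measured within the GSK PKIS screening panel.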
Sequence of Sphingosine kinase 1 (Homo sapiens) (Q9NYA1 whole entry): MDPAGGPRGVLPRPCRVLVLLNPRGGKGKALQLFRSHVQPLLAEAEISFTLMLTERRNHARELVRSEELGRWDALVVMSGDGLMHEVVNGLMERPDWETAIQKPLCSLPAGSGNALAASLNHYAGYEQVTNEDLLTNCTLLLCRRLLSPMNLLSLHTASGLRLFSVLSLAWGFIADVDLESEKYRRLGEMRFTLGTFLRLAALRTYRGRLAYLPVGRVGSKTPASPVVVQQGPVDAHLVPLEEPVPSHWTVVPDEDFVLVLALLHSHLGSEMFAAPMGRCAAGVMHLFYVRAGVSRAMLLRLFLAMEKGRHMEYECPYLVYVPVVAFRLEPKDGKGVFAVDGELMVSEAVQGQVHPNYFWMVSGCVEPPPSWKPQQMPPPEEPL

SMILES strings stand for the structures.

Sequence of Mitogen-activated protein kinase 11 (Homo sapiens) (Q15759 whole entry): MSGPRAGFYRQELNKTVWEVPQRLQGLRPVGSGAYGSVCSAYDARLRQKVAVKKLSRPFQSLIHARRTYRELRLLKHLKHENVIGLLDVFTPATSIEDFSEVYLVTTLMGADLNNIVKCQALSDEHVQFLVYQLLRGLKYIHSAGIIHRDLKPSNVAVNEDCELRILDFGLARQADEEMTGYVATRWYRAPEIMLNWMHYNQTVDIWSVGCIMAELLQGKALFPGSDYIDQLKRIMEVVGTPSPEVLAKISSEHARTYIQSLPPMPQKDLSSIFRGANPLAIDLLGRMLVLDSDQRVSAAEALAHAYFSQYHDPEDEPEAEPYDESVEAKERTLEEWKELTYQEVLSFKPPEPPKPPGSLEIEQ
Sequence of SRSF protein kinase 3 (Homo sapiens) (Q9UPE1 whole entry): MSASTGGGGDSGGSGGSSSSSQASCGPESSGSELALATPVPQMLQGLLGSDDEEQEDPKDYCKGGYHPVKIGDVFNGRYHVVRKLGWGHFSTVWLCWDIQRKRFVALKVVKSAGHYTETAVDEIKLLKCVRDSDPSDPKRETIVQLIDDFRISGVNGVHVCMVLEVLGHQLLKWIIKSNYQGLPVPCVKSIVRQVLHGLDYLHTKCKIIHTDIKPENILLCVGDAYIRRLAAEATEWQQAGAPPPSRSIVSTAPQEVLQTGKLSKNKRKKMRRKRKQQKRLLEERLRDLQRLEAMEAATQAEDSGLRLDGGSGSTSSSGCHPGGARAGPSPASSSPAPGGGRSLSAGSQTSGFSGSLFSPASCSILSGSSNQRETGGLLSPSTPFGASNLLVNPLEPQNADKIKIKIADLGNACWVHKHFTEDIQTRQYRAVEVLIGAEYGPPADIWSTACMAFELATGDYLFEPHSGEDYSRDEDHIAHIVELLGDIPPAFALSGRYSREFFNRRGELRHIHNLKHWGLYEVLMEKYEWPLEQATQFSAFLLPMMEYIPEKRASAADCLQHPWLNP
Sequence of Phosphatidylinositol 4-kinase beta (Homo sapiens) (Q9UBF8 2-816 limits assumed): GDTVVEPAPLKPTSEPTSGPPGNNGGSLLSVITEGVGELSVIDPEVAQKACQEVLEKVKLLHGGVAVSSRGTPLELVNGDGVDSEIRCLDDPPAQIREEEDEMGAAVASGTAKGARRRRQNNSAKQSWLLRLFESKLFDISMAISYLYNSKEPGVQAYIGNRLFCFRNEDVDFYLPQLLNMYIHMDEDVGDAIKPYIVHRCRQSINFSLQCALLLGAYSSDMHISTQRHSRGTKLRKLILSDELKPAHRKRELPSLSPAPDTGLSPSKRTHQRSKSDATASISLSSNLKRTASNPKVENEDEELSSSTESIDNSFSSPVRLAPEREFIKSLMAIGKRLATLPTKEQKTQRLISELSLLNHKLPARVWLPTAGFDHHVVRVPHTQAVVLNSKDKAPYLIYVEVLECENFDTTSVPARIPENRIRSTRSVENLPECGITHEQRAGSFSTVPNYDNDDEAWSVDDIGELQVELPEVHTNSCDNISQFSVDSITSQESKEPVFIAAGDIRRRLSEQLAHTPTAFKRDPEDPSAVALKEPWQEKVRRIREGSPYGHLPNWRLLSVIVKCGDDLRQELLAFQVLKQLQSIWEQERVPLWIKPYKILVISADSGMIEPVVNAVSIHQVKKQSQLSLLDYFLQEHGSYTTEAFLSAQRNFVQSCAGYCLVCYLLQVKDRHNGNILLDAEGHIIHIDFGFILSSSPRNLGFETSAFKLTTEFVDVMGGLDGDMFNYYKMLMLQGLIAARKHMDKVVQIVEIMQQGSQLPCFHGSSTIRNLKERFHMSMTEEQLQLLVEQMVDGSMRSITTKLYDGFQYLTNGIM
Sequence of Mitogen-activated protein kinase 3 (Homo sapiens) (P27361 whole entry): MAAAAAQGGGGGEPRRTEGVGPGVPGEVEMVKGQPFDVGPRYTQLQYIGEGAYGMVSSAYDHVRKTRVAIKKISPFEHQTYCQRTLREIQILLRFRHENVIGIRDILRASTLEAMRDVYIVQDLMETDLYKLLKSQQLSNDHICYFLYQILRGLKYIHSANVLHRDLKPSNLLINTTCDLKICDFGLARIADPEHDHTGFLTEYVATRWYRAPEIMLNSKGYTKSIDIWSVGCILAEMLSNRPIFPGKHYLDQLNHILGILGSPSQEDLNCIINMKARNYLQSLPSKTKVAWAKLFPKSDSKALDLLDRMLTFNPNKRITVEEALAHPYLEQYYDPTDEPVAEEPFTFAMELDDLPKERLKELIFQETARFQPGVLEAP

Take `COc1cccc(-n2ncc3c(N/N=C/c4ccc(C)cc4)ncnc32)c1`: the inhibition in [1] amounted to 3.26%; in experiment [2] it was 3.27%; in [3], 0.15%; in experiment [4] it was 6.95%; in experiment [5], 9.02%; in [6] it was 1.15%. Moreover, the inhibition in [7] is 4.42%; in experiment [8] it was 4.61%; in [9], 6.26%; in experiment [10] it was 3.81%; in experiment [11] it was 6.67%; in experiment [12], -3.85%. In addition, the inhibition in experiment [13] was -1.68%; in experiment [14], 5.44%; in experiment [15], 7.64%; in experiment [16] it was 1.43%; in experiment [17], 5.9%; in experiment [18], -1.45%. Moreover, the inhibition in experiment [19] worked out at 3.16%; in experiment [20], 3.47%.

With `COC(=O)c1ccc2c(c1)C(=Cc1cc(Br)c(O)c(Br)c1)C(=O)N2`, the inhibition in [1] was 5.46%; in experiment [2], 3.56%; in experiment [3], -0.06%; in [4] it was 5.88%; in experiment [5], 7.6%; in experiment [6] it was 2.64%. Further, the inhibition was 4.68% in experiment [7]; 3.43% in experiment [8]; 5.81% in experiment [9]; 4.05% in experiment [10]; 7.78% in experiment [11]; -4.19% in experiment [12]. Further, the inhibition in [13] is -1.41%; in [14], 20.2%; in [15] it was 71.1%; in experiment [16] it was -9.64%; in [17] it was -7.81%; in experiment [18], 43.6%. Also, the inhibition in [19] was 87.4%; in [20], 1.25%.

As to `O=S(=O)(CCOCc1ccc(-c2ccc3ncnc(Nc4ccc(OCc5cccc(F)c5)c(Cl)c4)c3c2)o1)c1ccccc1`, the inhibition in [1] was 1.69%; in experiment [2], -0.89%; in experiment [3], 1.24%; in experiment [4], 0.07%; in experiment [5], 0.7%; in experiment [6], -0.78%. The inhibition in experiment [7] is -0.75%; in experiment [8] it was 1.66%; in [9] it was 1.53%; in experiment [10], 1.14%; in experiment [11] it was 4.2%; in experiment [12], -2.76%. In addition, the inhibition was -1.54% in [13]; 1.05% in experiment [14]; 12.9% in experiment [15]; 0.99% in experiment [16]; 10.1% in experiment [17]; 0.56% in experiment [18]. In addition, the figures for the inhibition in [19] and in [20] were 0.4% and 1.08%, respectively.

For `COc1cc2ncnc(Nc3ccc4c(cnn4Cc4ccccc4)c3)c2cc1OC`, the inhibition was 3.12% in experiment [1]; -1.9% in [2]; -0.51% in experiment [3]; 4.33% in [4]; 3.94% in experiment [5]; 1.39% in experiment [6]. In addition, the inhibition in experiment [7] is 1.39%; in experiment [8] it was 3.21%; in [9], 2.74%; in [10], 2.87%; in experiment [11], 3.71%; in [12], -4.03%. For the same compound, the inhibition in experiment [13] is -2.33%; in experiment [14], 1.81%; in experiment [15] it was 2.38%; in experiment [16] it was 0.53%; in experiment [17], 1.87%; in experiment [18], 1.81%. The inhibition was 4.03% in [19] and 0.61% in experiment [20].

For the compound `COc1cc2ncn(-c3cc(OCc4ccccc4S(C)(=O)=O)c(C#N)s3)c2cc1OC`, the inhibition in experiment [1] turned out to be 4.78%; in [2] it was 0.72%; in [3], 1.49%; in experiment [4], 4.48%; in experiment [5], 8.47%; in experiment [6] it was 2.79%. The inhibition in experiment [7] was 6.97%; in experiment [8], 1.05%; in experiment [9], 3.85%; in experiment [10] it was 0.36%; in experiment [11], 2.63%; in [12], -1.91%. The inhibition in experiment [13] is -1.66%; in [14] it was 3.16%; in [15] it was 3.95%; in [16], 2.67%; in experiment [17], 3.41%; in [18], -5.13%. For the same compound, the inhibition in experiment [19] is -1.46%; in experiment [20] it was 0.08%.

With `NS(=O)(=O)c1ccc(Nc2cc(-c3cccc(O)c3)n[nH]2)cc1`, the inhibition in [1] is 3.73%; in experiment [2] it was 0.13%; in experiment [3], -0.83%; in experiment [4], 4.9%; in [5] it was 9.21%; in experiment [6], 7.39%. Also, the inhibition in [7] is 9.77%; in experiment [8] it was 2.03%; in experiment [9], 7.23%; in [10] it was 3.84%; in experiment [11] it was 3.15%; in experiment [12] it was -3.05%. Besides, the inhibition in experiment [13] is -2.8%; in [14], 4.26%; in experiment [15] it was 7.56%; in experiment [16], 2.48%; in experiment [17] it was 4.98%; in experiment [18] it was -1.18%. For the same compound, the figures for the inhibition in [19] and in experiment [20] were -1.14% and 1.67%, respectively.

On to `C[C@@H](Oc1cc(-n2cnc3ccc(OC[C@@H](O)CO)cc32)sc1C(N)=O)c1ccccc1Cl`, for which the inhibition was -2.21% in experiment [1]; -1.72% in experiment [2]; 0.27% in experiment [3]; 2.66% in [4]; 3.54% in experiment [5]; -1.66% in experiment [6]. In addition, the inhibition was 1.86% in [7]; -3.13% in [8]; -2.7% in experiment [9]; -0.19% in experiment [10]; -1.21% in [11]; -0.36% in experiment [12]. Further, the inhibition in [13] is -1.3%; in [14] it was -0.06%; in experiment [15], 13.4%; in experiment [16] it was 1.99%; in [17] it was 34.9%; in [18], 3.09%. For the same compound, the results for the inhibition in experiment [19] and in [20] were -1.09% and -2.33%, respectively.

For orientation: inhibition means the change of the read-out against control, counted positive when it falls.
